The panel holds about 79,000 compounds, 15% with a hit somewhere; the sample as a whole holds those more often. Unmarked numbers belong to inactive results. The source made the active and inactive calls. Cut-off read from the data, not from the text of the source: active = growth inhibition above about 70%; inactive = the rest.
Test: NCI Yeast Anticancer Drug Screen. Data for the rad18 strain (AID 177)
Conditions: S. cerevisiae rad18 mutant growth inhibition, active compounds read high
Description: Growth inhibition of yeast strains with defined genetic alterations is measured as a screen for potential anti-cancer activity. Selected strains with alterations in DNA damage repair or cell cycle control were exposed to compounds and growth inhibition was measured relative to vehicle treated controls. The strain used in this assay is rad18

Row | Compound | growth inhibition (at 1.2 µM) | growth inhibition (at 3.7 µM) | growth inhibition (at 11.0 µM) | growth inhibition (at 33.0 µM) | growth inhibition (at 100.0 µM)
1 | O=C1c2cc([N+](=O)[O-])ccc2-c2cccc(F)c21 | 45% | 78% (active) | 90% (active) | 93% (active) | 89% (active)
2 | Cc1ccc2[nH]c3c(C)c4cc[n+](C)cc4c(C)c3c2c1 | -11% | -1% | 1% | 37% | 93% (active)
3 | O=[N+]([O-])c1cccc2nccc(NCCCO)c12 | 46% | 79% (active) | 88% (active) | 93% (active) | 94% (active)
4 | COc1ccc(Br)c(C(=O)Sc2nnnn2-c2cccc(Cl)c2)c1 | -24% | -10% | -8% | 52% | 93% (active)
5 | CNC(=O)OCc1c(COC(=O)NC)c(-c2ccc(Cl)c(Cl)c2)n2c1CCC2 | -39% | -46% | -32% | 94% (active) | 97% (active)
6 | Cc1ccc(S/N=C\c2ccccc2O)cc1 | -1% | 0% | 0% | 1% | 9%
7 | NC1=NS(=O)(=O)N=C(N)C1=Cc1ccc([N+](=O)[O-])o1 | 11% | 17% | 71% (active) | 89% (active) | 98% (active)
8 | CCCC/C=C/C(CC)(C(=O)OCC)C(=O)OCC | -1% | 3% | 4% | 3% | 7%
